Values without a mark were called inactive. Inconclusive results are not listed. Where a call stands in place of a potency, no number is given. Calls of active or inactive are those of the source. Unless noted, calls come from the whole dose curve.
Columns and labels:
[1] = Nuclear factor erythroid 2-related factor 2/antioxidant responsive element (Nrf2/ARE) small molecule agonists: qHTS cell viability counter screen in human keratinocytes (AID 1919968; active = well fitted curve in the direction sought with a large enough effect in the repeat runs; an effect the other way counts as inactive or inconclusive; note: nearly all actives have a fitted effect of over 55% in size; note: potency is the fitted concentration of half-maximal effect)
How it was run: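 Cytotoxicity was multiplexed with the Nrf2/ARE luciferase assay in the same wells. Stably transfected HaCaT keratinocytes were treated with test compounds for 23 h at 37 C. Cell viability was then measured by CellTiter-Fluor fluorescence.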

[2] = Nuclear factor erythroid 2-related factor 2/antioxidant responsive element (Nrf2/ARE) small molecule agonists: luciferase reporter gene qHTS assay in human keratinocytes (AID 1919969); note: nearly all actives have a fitted effect of over 35% in size; note: potency is the fitted concentration of half-maximal effect
[3] = target: Gonadotropin-releasing hormone receptor (Homo sapiens) (UniProt P30968); test: Human gonadotropin-releasing hormone receptor (GnRHR) small molecule agonists, calcium flux assay in GnRHR-HEK293 cells (AID 1920063); note: nearly all actives have a fitted effect of over 35% in size
Chain of Gonadotropin-releasing hormone receptor (Homo sapiens) (P30968 whole entry, looked up): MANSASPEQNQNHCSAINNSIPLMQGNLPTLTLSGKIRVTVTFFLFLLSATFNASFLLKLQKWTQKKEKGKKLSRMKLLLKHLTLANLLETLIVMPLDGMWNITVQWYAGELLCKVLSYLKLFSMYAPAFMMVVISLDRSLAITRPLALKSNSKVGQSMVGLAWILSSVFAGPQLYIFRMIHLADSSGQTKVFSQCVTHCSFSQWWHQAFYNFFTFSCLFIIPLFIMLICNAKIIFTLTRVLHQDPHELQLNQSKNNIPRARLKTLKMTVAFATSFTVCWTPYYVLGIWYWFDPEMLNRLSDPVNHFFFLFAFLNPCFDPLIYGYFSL
How it was run: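 Agonist activity was measured as intracellular calcium flux in HEK293 cells engineered to stably express human GnRHR. After dye loading for 1 hour at 37 C, compounds in DMSO were added and fluorescence was followed for 3 minutes.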

[4] = target: KiSS-1 receptor (Homo sapiens) (UniProt Q969F8); test: Human kisspeptin (KISS1R) small molecule agonists, calcium flux assay in KISS1R-HEK293 cells (AID 1920064; active = well fitted curve in the direction sought with a large enough effect in the repeat runs; an effect the other way counts as inactive or inconclusive)
Chain of KiSS-1 receptor (Homo sapiens) (Q969F8 whole entry, looked up): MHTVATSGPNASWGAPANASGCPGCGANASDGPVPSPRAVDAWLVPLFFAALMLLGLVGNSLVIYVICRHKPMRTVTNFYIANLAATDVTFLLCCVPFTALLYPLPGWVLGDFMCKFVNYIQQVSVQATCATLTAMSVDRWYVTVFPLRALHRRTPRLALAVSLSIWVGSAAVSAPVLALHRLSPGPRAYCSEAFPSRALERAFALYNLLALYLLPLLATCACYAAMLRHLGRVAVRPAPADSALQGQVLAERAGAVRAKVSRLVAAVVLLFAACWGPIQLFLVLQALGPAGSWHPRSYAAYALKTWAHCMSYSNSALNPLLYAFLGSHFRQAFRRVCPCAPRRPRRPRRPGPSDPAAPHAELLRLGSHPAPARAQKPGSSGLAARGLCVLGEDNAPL
How it was run: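 Agonist activity is monitored as intracellular calcium rise in engineered HEK293 cells carrying human KISS1R. Cells are dye-loaded for 1 h at 37 C before compound addition, and fluorescence is recorded for 3 min.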

[5] = G protein-coupled receptor (GPCR) small molecule agonists, calcium flux assay: HEK293 wild type cell line counter screen (AID 1920065)
How it was run: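 Seed cells, incubate 18 h (37 C, 5% CO2); add calcium dye, 1 h at 37 C; pin-transfer compounds, ATP control or DMSO; read fluorescence 480/540 nm each second for 3 min.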

[6] = p53 small molecule agonists, cell-based qHTS assay with human liver microsomes: qHTS cell viability counter screen (AID 1963579); note: nearly all actives have a fitted effect of over 45% in size; note: potency is the fitted concentration of half-maximal effect
How it was run: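 Metabolically activated exposure: compounds, human liver microsomes and NADPH (0.5 mg/mL final apiece) were added to p53RE-bla cells seeded 5 h earlier, left 16 h at 37 C, and then assessed for viability by CellTiter-Glo luminescence.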

[7] = p53 small molecule agonists, cell-based qHTS assay with rat liver microsomes: qHTS cell viability counter screen (AID 1963580); note: nearly all actives have a fitted effect of over 45% in size; note: potency is the fitted concentration of half-maximal effect
How it was run: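 Counter screen for cytotoxicity under metabolic activation: rat liver microsomes and NADPH, 0.5 mg/mL final each, added with compounds to p53RE-bla HCT-116 cells; 16 h at 37 C, then ATP luminescence read.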

[8] = p53 small molecule agonists, cell-based qHTS assay: qHTS cell viability counter screen (AID 1963581); note: nearly all actives have a fitted effect of over 45% in size; note: potency is the fitted concentration of half-maximal effect
How it was run: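 Viability was counter-screened in parallel with the p53 agonist reporter by measuring intracellular ATP luminescence in the same HCT-116 p53RE-bla wells after 16 h compound treatment at 37 C.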

[9] = cAMP Responsive Elements (CRE) small molecule agonists, cell-based qHTS assay (AID 1963590)
How it was run: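 Cells carrying a CRE-driven beta-lactamase reporter (HEK 293T) are seeded, incubated overnight (18 h), and treated with test compounds for 3 h at 37 C; reporter activity is then detected with a FRET substrate after 2 h at room temperature.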

[10] = cAMP Responsive Elements (CRE) small molecule antagonists, cell-based qHTS assay (AID 1963591; active = well fitted inhibition curve with a large enough effect in the signal ratio in the repeat runs, not every such curve was filed as active; the % refers to the signal ratio)
How it was run: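 Cells (CRE-bla HEK 293T, DMEM with 10% dialyzed FBS and 25 mM HEPES) are seeded and incubated 18 h. Compounds are added with NKH477 agonist at 0.25 uM final for 3 h, then FRET substrate for 2 h.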

[11] = target: Beta-2 adrenergic receptor (Homo sapiens) (UniProt P07550); test: Adrenergic beta2 receptor (ADRB2) small molecule antagonists, cell-based qHTS assay (AID 1963592); note: series mostly up to about 92 µM; nearly all actives have a fitted effect of over 50% in size
Chain of Beta-2 adrenergic receptor (Homo sapiens) (P07550 whole entry, looked up): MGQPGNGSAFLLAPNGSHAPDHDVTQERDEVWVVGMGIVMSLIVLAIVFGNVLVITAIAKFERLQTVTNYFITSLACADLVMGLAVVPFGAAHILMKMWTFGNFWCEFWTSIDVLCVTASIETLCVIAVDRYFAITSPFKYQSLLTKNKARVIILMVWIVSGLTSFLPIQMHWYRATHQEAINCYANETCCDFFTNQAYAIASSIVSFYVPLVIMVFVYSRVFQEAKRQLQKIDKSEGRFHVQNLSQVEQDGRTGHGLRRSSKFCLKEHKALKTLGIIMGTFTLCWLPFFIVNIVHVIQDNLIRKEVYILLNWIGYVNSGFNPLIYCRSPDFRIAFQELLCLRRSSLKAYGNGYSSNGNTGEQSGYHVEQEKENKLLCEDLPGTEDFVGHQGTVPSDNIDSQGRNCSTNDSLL
How it was run: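 Assay format: CHO-ADRB2 cells, 18-20hr seeding at 37C/5% CO2, then compound plus 1nM isoproterenol agonist mix for 0.5hr RT. Homogeneous time-resolved fluorescence cAMP detection after 1hr, expressed as 665/615 nm ratio.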

[12] = target: D(2) dopamine receptor (Homo sapiens) (UniProt P14416); test: Dopamine D2 receptor (DRD2) small molecule antagonists, cell-based qHTS assay (AID 1963595; active = well fitted inhibition curve with a large enough effect in the signal ratio in the repeat runs, with a control signal flat; the % refers to the signal ratio; note: potency is the fitted concentration of half-maximal effect)
Chain of D(2) dopamine receptor (Homo sapiens) (P14416 whole entry, looked up): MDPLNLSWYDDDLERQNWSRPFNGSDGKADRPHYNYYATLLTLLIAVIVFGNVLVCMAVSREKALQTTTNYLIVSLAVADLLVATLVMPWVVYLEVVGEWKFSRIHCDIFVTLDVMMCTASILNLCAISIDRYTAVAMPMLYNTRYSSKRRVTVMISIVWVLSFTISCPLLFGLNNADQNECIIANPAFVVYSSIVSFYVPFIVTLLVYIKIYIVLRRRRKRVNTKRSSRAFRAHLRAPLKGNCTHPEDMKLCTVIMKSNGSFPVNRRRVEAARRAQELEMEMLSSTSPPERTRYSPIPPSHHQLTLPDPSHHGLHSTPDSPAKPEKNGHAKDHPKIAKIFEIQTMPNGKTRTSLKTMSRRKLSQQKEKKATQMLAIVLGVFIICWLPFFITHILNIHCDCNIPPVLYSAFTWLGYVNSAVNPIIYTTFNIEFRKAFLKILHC
How it was run: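 Cells were plated and grown for 24 h at 37 °C. Ro20-1724 (0.1 mM final) went in first, then compound for 10 min. NKH477 (200 nM) with quinpirole (12 nM) followed for 30 min at RT, then HTRF detection reagents for 1 h.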

[13] = target: D(2) dopamine receptor (Homo sapiens) (UniProt P14416); test: Dopamine D2 receptor (DRD2) small molecule agonists, cell-based qHTS assay (AID 1963594); note: nearly all actives have a fitted effect of over 35% in size
How it was run: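 HEK293 cells stably expressing DRD2 were cultured 24 h at 37 C, then given Ro20-1724 (0.1 mM final) and compounds for 10 min at room temperature. NKH477 (200nM) was then added for 30 min. cAMP was read by HTRF.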

[14] = target: 5-hydroxytryptamine receptor 2A (Homo sapiens) (UniProt P28223); test: 5-hydroxytryptamine receptor 2A (HTR2A) small molecule agonists, cell-based qHTS assay (AID 1963587); note: nearly all actives have a fitted effect of over 30% in size
Chain of 5-hydroxytryptamine receptor 2A (Homo sapiens) (P28223 whole entry, looked up): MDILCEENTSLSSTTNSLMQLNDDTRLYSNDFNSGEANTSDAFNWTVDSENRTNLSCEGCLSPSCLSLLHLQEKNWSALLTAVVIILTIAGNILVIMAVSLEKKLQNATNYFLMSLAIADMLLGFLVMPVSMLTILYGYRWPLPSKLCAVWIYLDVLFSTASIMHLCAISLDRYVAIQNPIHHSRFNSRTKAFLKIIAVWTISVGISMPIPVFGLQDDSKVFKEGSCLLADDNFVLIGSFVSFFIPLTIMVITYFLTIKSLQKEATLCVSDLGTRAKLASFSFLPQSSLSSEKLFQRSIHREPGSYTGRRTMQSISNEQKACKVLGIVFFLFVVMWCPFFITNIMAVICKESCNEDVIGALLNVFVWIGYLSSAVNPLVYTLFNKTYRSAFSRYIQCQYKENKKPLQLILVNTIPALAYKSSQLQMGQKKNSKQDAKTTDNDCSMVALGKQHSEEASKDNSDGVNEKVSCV
How it was run: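 HTR2A-CHO cells, plated 18 h at 37 C/5% CO2, dye-loaded 1 h at 37 C; compounds in DMSO added by pin tool (agonist mode). Intracellular calcium flux read as kinetic fluorescence on FDSS over 2 min at 1 s intervals.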

[15] = target: Muscarinic acetylcholine receptor M1 (Homo sapiens) (UniProt P11229); test: Cholinergic receptor muscarinic 1 (CHRM1) small molecule antagonists, cell-based qHTS assay (AID 1963588); note: nearly all actives have a fitted effect of over 40% in size
Chain of Muscarinic acetylcholine receptor M1 (Homo sapiens) (P11229 whole entry, looked up): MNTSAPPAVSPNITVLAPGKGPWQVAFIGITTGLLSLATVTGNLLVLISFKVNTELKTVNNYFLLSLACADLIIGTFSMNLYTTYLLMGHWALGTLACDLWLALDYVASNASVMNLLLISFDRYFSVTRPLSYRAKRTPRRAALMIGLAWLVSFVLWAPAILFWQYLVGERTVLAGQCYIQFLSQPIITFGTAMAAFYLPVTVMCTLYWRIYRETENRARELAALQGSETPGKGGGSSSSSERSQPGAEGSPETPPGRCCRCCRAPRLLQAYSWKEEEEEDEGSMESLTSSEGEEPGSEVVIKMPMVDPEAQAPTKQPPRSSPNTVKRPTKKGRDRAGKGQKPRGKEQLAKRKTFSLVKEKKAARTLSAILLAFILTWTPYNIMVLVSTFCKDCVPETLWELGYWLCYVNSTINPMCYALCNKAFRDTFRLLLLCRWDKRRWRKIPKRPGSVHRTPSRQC
How it was run: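 Compounds were tested at 15 concentrations in three independent runs. Dye-loaded CHRM1-CHO cells were exposed 5 min at room temperature before stimulation by acetylcholine added at 50nM. Intracellular calcium was read kinetically on FDSS for 3 min.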

[16] = target: Muscarinic acetylcholine receptor M1 (Homo sapiens) (UniProt P11229); test: Cholinergic receptor muscarinic 1 (CHRM1) small molecule agonists, cell-based qHTS assay (AID 1963589); note: nearly all actives have a fitted effect of over 35% in size
How it was run: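 Cells were plated and incubated 18 h at 37 C/5% CO2, loaded with calcium dye for 1 h at 37 C, then treated with compounds in DMSO. Fluorescence was recorded kinetically at 1 sec intervals.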

[17] = target: Beta-2 adrenergic receptor (Homo sapiens) (UniProt P07550); test: Adrenergic beta2 receptor (ADRB2) small molecule agonists, cell-based qHTS assay (AID 1963593);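 note: CHO cells stably overexpressing human ADRB2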
How it was run: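 CHO cells stably over-expressing ADRB2 were plated overnight at 37C, then dosed with compounds plus a stimulation mix containing 100uM IBMX and 25uM Ro-20-1724 for 0.5hr at room temperature. cAMP was measured by HTRF competition, 1hr.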

Row | SMILES | Potency [1] | Potency [2] | Potency [3] | Potency [4] | Potency [5] | Potency [6] | Potency [7] | Potency [8] | Potency [9] | Potency [10] | Potency [11] | Potency [12] | Potency [13] | Potency [14] | Potency [15] | Potency [16] | Potency [17]
1 | O=C(O)CO | inactive | inactive | inactive | inactive | inactive | inactive | inactive | inactive | inactive | inactive | inactive | inactive |  |  |  |  | 
2 | Nc1ccn([C@@H]2O[C@H](CO)[C@@H](O)[C@@H]2O)c(=O)n1 | inactive | inactive | inactive | inactive | inactive | inactive | inactive | inactive | inactive | inactive |  | inactive | inactive |  |  |  | 
3 | S=C([S-])NCCNC(=S)[S-].[Mn+2] | inactive | inactive | inactive | inactive | inactive | inactive | inactive | inactive | inactive |  | inactive |  | inactive | inactive | inactive | inactive | 
4 | CCCCC(CC)COC(=O)c1ccccc1 (configuration not stated) | inactive | inactive | inactive | inactive | inactive | inactive | inactive | inactive | inactive | inactive | inactive | inactive | inactive |  | inactive | inactive | 
5 | c1cc(CCCc2ccncc2)ccn1 | inactive | inactive | inactive | inactive | inactive | inactive | inactive | inactive | inactive | inactive | inactive | inactive | inactive | inactive |  | inactive | inactive
6 | CCCCCCCCCCCCOC(C)=O | inactive | inactive | inactive | inactive | inactive | inactive | inactive | inactive | inactive | inactive | inactive | inactive | inactive | inactive |  | inactive | inactive
7 | O=C(O)CNC(=O)c1ccccc1 | inactive | inactive | inactive | inactive | inactive | inactive | inactive | inactive | inactive | inactive | inactive |  | inactive | inactive |  | inactive | inactive
8 | CC1CC(OC(=O)C(O)c2ccccc2)CC(C)(C)N1C (configuration not stated) | inactive | inactive | inactive | inactive | inactive | inactive | inactive | inactive | inactive | inactive | inactive | inactive | inactive | inactive |  | inactive | inactive
9 | C/C=C1\C(=O)C[C@H]2[C@@H]3CCC4=CC(=O)CC[C@]4(C)[C@H]3CC[C@]12C | inactive | 2.13 µM (active) | inactive | inactive | inactive | inactive | inactive | inactive |  |  | inactive | inactive | inactive | inactive | inactive | inactive | 
10 | COC(=O)c1ccc(C(=O)OC)c(C(=O)OC)c1 | inactive | inactive | inactive | inactive | inactive | inactive | inactive | inactive | inactive |  | inactive | inactive | inactive | inactive | inactive | inactive | inactive
11 | CCCCCCOC(=O)CCCCCCCC(=O)OCCCCCC | inactive | inactive | inactive | inactive | inactive | inactive | inactive | inactive | inactive | inactive |  | inactive | inactive |  | inactive | inactive | inactive
12 | Cn1c(NCCN(CCO)CCCc2ccc([N+](=O)[O-])cc2)cc(=O)n(C)c1=O | inactive | inactive | inactive | inactive | inactive | inactive | inactive | inactive | inactive | inactive | inactive | inactive | inactive |  | inactive | inactive | inactive
13 | N=C1N=C(N)c2cc3ccccc3cc21 | 24.3 µM (active) | 21.7 µM (active) | inactive | inactive | inactive | 45.8 µM (active) | 45.8 µM (active) | 23.6 µM (active) |  |  |  |  |  | inactive |  | inactive | 
14 | CN1CCC(=C2c3ccccc3CCc3cccnc32)CC1 | inactive | inactive | inactive | inactive | inactive | inactive | inactive | inactive | inactive | inactive | inactive | 29.8 µM (active) | inactive | inactive |  | inactive | 
15 | CC(=O)OCC(CCn1cnc2cnc(N)nc21)COC(C)=O | inactive | inactive | inactive | inactive | inactive | inactive | inactive | inactive | inactive | inactive | inactive | inactive | inactive |  |  |  | inactive
16 | CCC1Nc2cc(Cl)c(S(N)(=O)=O)cc2S(=O)(=O)N1 (configuration not stated) | inactive | inactive | inactive | inactive | inactive | inactive | inactive | inactive | inactive | inactive |  | inactive | inactive | inactive | inactive | inactive | inactive
